Sampled rows, rich in hits. Any-hit rate of the full collection: about 6.6%.
GRIN3A LBD mod: binders of NR3A ligand-binding domain, primary screen, biophysical, differential scanning fluorimetry, uHTS. Glutamate receptor ionotropic, NMDA 3A (GRIN3A) ligand-binding domain. Tm shift relative to glycine control, % at 25 µM. actives 2.5% (n = 340,000). NR3A LBD differential scanning fluorimetry, Tm shift; 0% = protein alone, 100% = glycine-bound protein. AID 1259313, 2017;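 active means melting temperature shift of at least 10% of the positive control shift, at one fixed dose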
MPTP block: mitochondrial permeability transition pore inhibitors, primary screen, biochemical, isolated mouse mitochondria, absorbance. Ca2+ swelling absorbance, 30 min. inhibition, % at 10 µM. actives 1.4% (n = 360,000);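 active means inhibition of 50% or more, scaled per plate between neutral and stimulator controls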;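 further: 0% = DMSO wells given calcium and 100% = 1 mM EGTA wells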
Beta apoptosis: inhibitors of cytokine-induced beta cell apoptosis, primary screen, luminescence; actives 0.8% (n = 300,000); protection from apoptosis, % (test concentration not listed); AID 435005, 2010; INS-1E cytokine-induced death, ATP luminescence, 48 h; percent of positive-control rescue, neutral wells zero;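 active means Every replicate reaches about 75%, or at least half do and their mean reaches it too, limit read from the data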;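 further: 0% = cytokine-treated negative control wells and 100% = positive control rescue; higher means more ATP so stronger rescue from cytokine killing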
CSC inhib: cancer stem cell viability inhibitors, primary screen, luminescence; actives 1.1% (n = 300,000); AID 2717, 2010; inhibition, % at 7.5 µM; cancer stem cell-like cells viability; in the data active means inhibition above about 75%; tested in HMLE shEcad cells
Gli-Sufu block: Gli-Sufu pathway antagonists, primary screen, luciferase luminescence, Sufu-KO-LIGHT cells, uHTS | Sufu-KO-LIGHT fibroblasts, Gli luciferase reporter luminescence | inhibition, % at 5 µM | actives 0.74% (n = 340,000) | AID 588413, 2011;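 active means inhibition above about 55%, limit read from the data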;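 further: 0% = DMSO-treated cells and 100% = wells with medium but no cells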
Mdm2-MdmX inh: inhibitors of human Mdm2-MdmX association, primary screen, cell-based, luminescence, split luciferase, SaOS-2, uHTS; Protein Mdm4 (Homo sapiens) + E3 ubiquitin-protein ligase Mdm2 (Homo sapiens), …; SaOS-2 split-luciferase Mdm2/MdmX complementation; inhibition, % at 8 µM; actives 3% (n = 330,000);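 active means inhibition of at least 50% at 8 µM in the primary screen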
Mdm2-MdmX conf: Mdm2-MdmX complex disruptors, retested hits, confirmation, luminescence, single concentration; shares compounds with Mdm2-MdmX inh; Mdm2-MdmX binding, luminescent assay; inhibition, % at 8 µM; actives 55% (n = 10,000); AID 489028, 2010; in the data active means inhibition above about 40%
Full FLuc ctr: full-length luciferase signal inhibition, confirmation, counter-screen for Mdm2/MdmX interaction inhibitor project, cell-based, single concentration, SaOS-2; shares compounds with Mdm2-MdmX inh; SaOS-2 full-length luciferase counterscreen, luminescence; inhibition, % at 8 µM; actives 77% (n = 6,200); AID 504607, 2011;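 active means mean inhibition at 8 µM reaching about 37%, which flags the compound as non-specific, limit read from the data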;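 further: p53-null SaOS-2 cells with luciferase driven by a doxycycline-inducible promoter; compound on cells about two nights before reading with doxycycline added after day one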
An asterisk follows results filed as active; x = not tested or not shown.

SMILES	GRIN3A LBD mod	MPTP block	Beta apoptosis	CSC inhib	Gli-Sufu block	Mdm2-MdmX inh	Mdm2-MdmX conf	Full FLuc ctr
CCN(CC)CCNC(=O)c1ccc(NC(=O)c2ccc(Cl)c(S(=O)(=O)N3CCCCCC3)c2)cc1	-2	0	12	9	16	94*	37	x
CN1C(=O)c2cccc3c(S(=O)(=O)Nc4ccccc4F)ccc1c23	-3	0	-2	8	14	51*	19	x
COc1ccc(OC)c(C2=NOC(C(=O)N3CCCc4ccccc43)C2)c1 (stereo not given)	0	2	x	-2	12	17	x	x
CCOC(=O)N1CCN(c2cc(=O)n(-c3ccc(C)cc3)c(=O)[nH]2)CC1	-2	-1	2	1	-2	10	x	x
CCCN(CC(=O)Nc1ccccc1C)C(=O)c1cccc(-n2cnnn2)c1	-1	0	-4	-12	2	-1	x	x
CCCCN(C)CCNC(=O)c1cc(-c2cccnc2)nc2ccc(S(=O)(=O)N3CCC(C)CC3)cc12	-2	-1	0	-1	18	96*	26	x
CN(C)C(=O)CCc1ccc2c3c([nH]c2c1)[C@]1(CCc2ccccc2)[C@@H](C(=O)N2CCCCC2)C[C@H](CC(=O)NCc2ccco2)C(=O)N1CC3	2	-2	x	x	8	98*	74*	51*
COc1ccc(NS(=O)(=O)c2ccc(N3CCOCC3)c(NC(=O)c3cccc(F)c3)c2)cc1	-12	18	0	6	38	16	x	x
CC1(C)CC(=O)C=C(CN2C(=O)c3ccccc3C2=O)C1=O	-3	-3	-1	-8	-13	14	x	x
CCOc1ccc(N2CC(C(=O)Nc3c(C)n(C)n(-c4ccccc4)c3=O)CC2=O)cc1 (stereo not given)	0	-1	-5	-11	-6	-19	x	x
Cc1ccc(C2Oc3ccccc3C3=C2C(c2cccs2)n2ncnc2N3)cc1 (stereo not given)	-2	1	21	61	3	58*	70*	37*
Cc1ccc(-n2c(C)c([N+](=O)[O-])c3ccc(O)cc32)cc1	x	x	-12	-6	x	50	65*	10
C=CCn1c(N)c(C(=O)OCCC)c2nc3ccccc3nc21	-3	-9	-2	2	3	6	x	x
COc1cc(OC)cc(C(=O)NNC(=O)c2ccccn2)c1	-1	-1	71	22	13	51*	47*	51*
CCOc1ccc2nc(Cl)c(C3CC(c4ccccc4)=NN3C(=O)c3ccco3)cc2c1 (stereo not given)	x	x	4	34	x	56*	8	x
C[C@]12C(=O)N(c3ccc(C(F)(F)F)cc3)C(=O)N1[C@H]1c3ccccc3OC[C@@H]1[C@H]2c1ccccc1	0	3	1	8	-1	57*	8	x
CSc1ccc(CNC(=O)C2(C)CCCN2CC(C)C)cc1 (stereo not given)	x	-1	x	x	x	x	x	x
CCCCCO	2	-2	-4	-11	-9	22	x	x
Cc1ccc(NC(=O)COc2ccc(/C=C3/SC(=Nc4ccccc4)N(Cc4cccnc4)C3=O)cc2)cc1	0	4	15	25	-13	51*	10	x
Cn1c(N)c(C(=O)COC(=O)c2ccc(F)cc2Cl)c(=O)n(C)c1=O	2	0	-6	-12	-2	8	x	x
C=C/C(C)=C/C[C@H]1C(=C)CCC2[C@](C)(C(=O)O)CCC[C@@]21C (stereo not given in full)	1	1	-2	-13	-4	3	x	x
CCCCCCCNC(=O)C1(CC2CC(c3ccc(Cl)cc3)=NO2)CCNCC1 (stereo not given)	-5	-2	x	15	22	100*	69*	25
CCOc1ccc(S(=O)(=O)Nc2ccc(C(=O)N3CCCC3)cc2)cc1C(N)=O	-1	-1	-5	2	-4	5	x	x
COc1ccc(NC(=O)NNC(=O)c2ccc(-c3ccccc3)cc2)cc1	0	1	-3	-5	11	59*	28	x
Cc1ccc(S(=O)(=O)Nc2cccc3ncccc23)s1	3	0	32	-4	85*	101*	5	x
SMILES	GRIN3A LBD mod	MPTP block	Beta apoptosis	CSC inhib	Gli-Sufu block	Mdm2-MdmX inh	Mdm2-MdmX conf	Full FLuc ctr
CCOc1ccc(S(=O)(=O)N2CCN(CN3C(=O)CC4(CCCC4)C3=O)CC2)cc1	0	-1	x	x	7	-13	x	x
COC(=O)CC1COc2ccccc2N1S(=O)(=O)c1ccc(OC)cc1 (stereo not given)	-2	-1	2	47	3	55*	51*	61*
O=C(CCl)Nc1cccc(S(=O)(=O)NC2=NCCC2)c1	-5	2	-1	-2	11	54*	44*	68*
COc1ccccc1N1CCN(C(=O)COc2ccc(Cl)cc2Br)CC1	-9	-1	-6	x	6	57*	38	60*
Fc1ccc(CNC(=S)NCc2ccccc2)cc1	-2	2	-1	11	14	-4	x	x
CCn1c(SCC(=O)Nc2cc(C)on2)nc2sc3c(c2c1=O)CCCC3	-1	1	82*	-1	-3	76*	54*	16
CC(=O)OCC(=O)Nc1cc(S(=O)(=O)N2CCCCCC2)ccc1Cl	2	2	-4	-4	3	6	x	x
CCOC(=O)C1CCCN(S(=O)(=O)CCNC(=O)c2cccc(OC)c2)C1 (stereo not given)	x	1	-3	5	18	17	x	x
COC(=O)/C(=C1/Oc2cc(C)oc(=O)c2S1)C(F)(F)F	1	0	-6	-14	34	100*	100*	51*
COc1cc(OC)c(OC)cc1/C=C/C(=O)c1ccc(NS(=O)(=O)c2ccc(C)cc2)cc1	7	3	x	43	12	59*	28	x
CSCCC1NC(=O)C(C(C)=NNC(N)=O)=C1O (stereo not given)	4	-2	x	x	4	x	x	x
COc1ccccc1C(=O)COC(=O)Cc1ccccc1F	4	-1	-5	-25	6	24	x	x
CCOc1ccc(NS(=O)(=O)c2ccc(C(=O)NCC(c3ccco3)N3CCCC3)cc2)cc1 (stereo not given)	0	0	3	x	13	9	x	x
CC[C@]12c3[nH]c4ccc(Cl)cc4c3CCN1C(=O)[C@@H](CC(=O)NCC13CC4CC(CC(C4)C1)C3)C[C@@H]2C(=O)N1CCN(C(=O)C2CC2)CC1	6	1	x	x	9	62*	52*	53*
